Our source for the cytotoxicity call values is the antibiotic and cytotoxicity screens of Wong et al. (2023).

SMILES strings stand for the structures. About 1,500 (3.8%) of roughly 39,000 compounds were called active. Only a selection was taken, and actives are over-represented in it overall.

The assay relates to HSkMC (human skeletal muscle cells). Nature of the assay: cytotoxicity call (relative viability < 0.9). Conditions: 10 µM.
For the molecule `C[C@H]1CCCCO[C@@H](CN(C)CC2CCCCC2)[C@@H](C)CN([C@@H](C)CO)C(=O)c2cc(NC(=O)Nc3cccc4ccccc34)ccc2O1`, the cytotoxicity call is “inactive”.

On to `CC(C)NC(=O)Nc1ccc2c(c1)C(=O)N([C@@H](C)CO)C[C@H](C)[C@@H](CN(C)Cc1ccc(Cl)c(Cl)c1)OCCCC[C@@H](C)O2`, for which the cytotoxicity call is “inactive”.

`Nc1ncnc2c1c(I)cn2[C@H]1O[C@@H](CO)[C@@H](O)[C@@H]1O`: the cytotoxicity call is “inactive”.

On to `C[C@@H]1CCCCO[C@H](CN(C)C(=O)Cc2ccccc2)[C@@H](C)CN([C@H](C)CO)C(=O)c2cc(NC(=O)C3CCCCC3)ccc2O1`, for which the cytotoxicity call was “inactive”.

Take `C[C@H]1CN([C@@H](C)CO)C(=O)c2cc(Br)cnc2O[C@@H]1CN(C)S(C)(=O)=O`: the cytotoxicity call is “inactive”.

Consider `C[C@H]1CN([C@@H](C)CO)C(=O)c2cc(NS(=O)(=O)c3ccc(F)cc3)ccc2O[C@H]1CN(C)S(=O)(=O)c1cccs1`, for which the cytotoxicity call is “inactive”.

Turning to `COc1ccc(NC(=O)N2C[C@H](O)COC[C@@H]3O[C@H](CC(=O)NCc4ccccc4OC)CC[C@H]32)cc1`, the cytotoxicity call is “inactive”.

`COCC#Cc1ccc2c(c1)O[C@H](CN(C)S(=O)(=O)c1cccc(F)c1)[C@H](C)CN([C@H](C)CO)S2(=O)=O`: the cytotoxicity call was “inactive”.

Take `COc1cc(C)c(C(=O)Oc2cc(C)c(C(=O)O)c(O)c2)c(O)c1`: the cytotoxicity call is “inactive”.

In the case of `COc1ccc(NC(=O)Nc2ccc3c(c2)C(=O)N([C@H](C)CO)C[C@H](C)[C@H](CN(C)S(=O)(=O)c2c(C)noc2C)OCCCC[C@@H](C)O3)cc1`, the cytotoxicity call is “inactive”.

For `O=C(CCCCCNC(=O)OCCCOc1ccc(C2=N[C@]3(Cc4ccccc4)C(=O)N(Cc4ccccc4)Cc4ccccc4[C@@H]3O2)cc1)NO`, the cytotoxicity call is “inactive”.

On to `COc1ccc(NC(=O)N(C)C[C@@H]2Oc3ccc(NC(=O)Nc4cccc5ccccc45)cc3CC(=O)N([C@H](C)CO)C[C@@H]2C)cc1`, for which the cytotoxicity call was “inactive”.

As for `C=CCC[C@@H](Cc1ccc(F)cc1)C(=O)OC[C@@H]1CCCN1C(=O)[C@@H](CC=C)CC(=O)N(CCO)Cc1ccccc1`, the cytotoxicity call was “inactive”.

For the molecule `COc1ccc(NC(=O)Nc2ccc3c(c2)C(=O)N([C@H](C)CO)C[C@H](C)[C@@H](CN(C)Cc2ccc(C(F)(F)F)cc2)OCCCC[C@H](C)O3)cc1`, the cytotoxicity call was “inactive”.

With `COc1ccccc1C#Cc1cnc2c(c1)C(=O)N([C@H](C)CO)C[C@@H](C)[C@H](CN(C)S(=O)(=O)c1cn(C)cn1)O2`, the cytotoxicity call was “active”.

As to `C=CCC[C@@H](Cc1ccc(F)cc1)C(=O)O[C@H](CNC(=O)[C@H](CC=C)CC(=O)N(CCO)Cc1ccccc1)c1ccccc1`, the cytotoxicity call is “inactive”.

On to `C[C@@H]1CN([C@@H](C)CO)C(=O)c2cc(NC(=O)Nc3ccc(C(F)(F)F)cc3)ccc2O[C@@H](C)CCCCO[C@@H]1CN(C)C(=O)Nc1cccc2ccccc12`, for which the cytotoxicity call is “active”.

For `C=CC[C@H](CC(=O)N(CCO)Cc1ccccc1)C(=O)N[C@@H](COC(=O)[C@@H](CC=C)Cc1ccc(F)cc1)Cc1c[nH]c2ccccc12`, the cytotoxicity call was “active”.

Turning to `COc1ccc(C#Cc2cccc(-c3nc(C(=O)N4CCN(Cc5ccccc5)CC4)cc4c3[C@@H](CCO)N(S(=O)C(C)(C)C)C4)c2)cc1OC` (some centres not stated), the cytotoxicity call was “inactive”.

Take `C[C@@H]1CN([C@@H](C)CO)C(=O)c2cccc(NC(=O)Nc3ccc(F)cc3)c2O[C@@H]1CN(C)C(=O)Nc1ccc(C(F)(F)F)cc1`: the cytotoxicity call is “inactive”.

Take `Cc1noc(C)c1S(=O)(=O)Nc1cccc2c1O[C@@H](CN(C)S(=O)(=O)c1ccc(Cl)cc1)[C@@H](C)CN([C@H](C)CO)C2=O`: the cytotoxicity call is “inactive”.

For `CNC[C@H]1OCCCC[C@@H](C)Oc2ccc(NS(=O)(=O)c3cn(C)cn3)cc2C(=O)N([C@@H](C)CO)C[C@@H]1C`, the cytotoxicity call is “inactive”.

In the case of `Cc1csc(-c2nnc(Nc3ccc(Oc4ncccc4-c4ccnc(N)n4)cc3)c3ccccc23)c1`, the cytotoxicity call is “active”.

For the molecule `Cc1cc(C(=O)Nc2cccc3c2O[C@@H](CN(C)C(=O)Nc2ccccc2)[C@@H](C)CN([C@@H](C)CO)C3=O)n(C)n1`, the cytotoxicity call is “inactive”.

As to `COc1ccc(CN(C)C[C@H]2OCCCC[C@H](C)Oc3ccc(NC(=O)Nc4cccc5ccccc45)cc3C(=O)N([C@H](C)CO)C[C@@H]2C)cc1`, the cytotoxicity call was “inactive”.

Take `C[C@H](CO)N1C[C@H](C)[C@H](CN(C)Cc2ccc(Cl)c(Cl)c2)Oc2ccc(NC(=O)Cc3cn(C)c4ccccc34)cc2C1=O`: the cytotoxicity call was “active”.

In the case of `COc1ccc(S(=O)(=O)Nc2ccc3c(c2)C(=O)N([C@@H](C)CO)C[C@H](C)[C@@H](CN(C)C(=O)Nc2c(C)noc2C)OCCCC[C@@H](C)O3)cc1`, the cytotoxicity call is “inactive”.

As to `CN(C)C(=O)C[C@@H]1CC[C@@H]2[C@H](COC[C@H](O)CN2S(=O)(=O)c2ccc(Oc3ccccc3)cc2)O1`, the cytotoxicity call is “inactive”.

As to `C[C@H]1CN([C@@H](C)CO)C(=O)Cc2cc(NC(=O)Nc3cccc4ccccc34)ccc2O[C@H]1CN(C)CC1CCCCC1`, the cytotoxicity call is “active”.

Take `O=C1c2ccccc2C(=O)c2c1ccc(O)c2O`: the cytotoxicity call is “inactive”.

With `CO[C@H]1CN(C)C(=O)c2cc(NS(=O)(=O)CC(F)(F)F)ccc2OC[C@@H](C)N(C(=O)NC(C)C)C[C@@H]1C`, the cytotoxicity call was “inactive”.

On to `O=C(C[C@@H]1C[C@H]2c3cc(NS(=O)(=O)c4ccc(F)cc4)ccc3O[C@H]2[C@H](CO)O1)NCCN1CCCCC1`, for which the cytotoxicity call was “inactive”.

For the molecule `CCCNC(=O)C[C@H]1CC[C@H]2[C@@H](COc3ccc(NS(=O)(=O)c4ccccc4C)cc3C(=O)N2C)O1`, the cytotoxicity call was “inactive”.

`COc1cc(C(=O)N2CCC(N3CCN(C)CC3)CC2)ccc1Nc1ncc2c(n1)N(C)c1ccccc1C(=O)N2C`: the cytotoxicity call is “inactive”.

As for `COc1ccc(S(=O)(=O)N(C)C[C@@H]2Oc3ccc(NC(=O)Nc4cc(Cl)cc(Cl)c4)cc3CC(=O)N([C@@H](C)CO)C[C@@H]2C)cc1Cl`, the cytotoxicity call was “active”.

`C[C@@H]1CN([C@H](C)CO)C(=O)Cc2cc(NS(=O)(=O)c3ccccc3)ccc2O[C@@H]1CN(C)Cc1ccc(C(=O)O)cc1`: the cytotoxicity call is “inactive”.

`COc1ccccc1S(=O)(=O)N[C@H]1CC[C@@H](CCNC(=O)C2CC2)O[C@@H]1CO`: the cytotoxicity call is “inactive”.

As to `Cc1noc(C)c1S(=O)(=O)N(C)C[C@@H]1Oc2ccc(NC(=O)CCC(F)(F)F)cc2CC(=O)N([C@H](C)CO)C[C@H]1C`, the cytotoxicity call is “inactive”.

As for `Cc1ccc(S(=O)(=O)Nc2ccc3c(c2)C(=O)N([C@@H](C)CO)C[C@H](C)[C@H](CN(C)S(=O)(=O)c2cn(C)cn2)O3)cc1`, the cytotoxicity call is “inactive”.

`O=C(CCCCCNC(=O)OCc1ccc(CO[C@@H]2C[C@H](c3ccc(C(F)(F)F)cc3)C=C(C(=O)N3CCN(Cc4ccc5c(c4)OCO5)CC3)O2)cc1)NO`: the cytotoxicity call is “inactive”.

Regarding `CC(=O)NC[C@H]1CN(c2ccc(N3CCN(C(=O)CO)CC3)c(F)c2)C(=O)O1`, the cytotoxicity call was “inactive”.

For `C[C@H]1CN([C@@H](C)CO)C(=O)c2cc(NC(=O)Cc3cn(C)c4ccccc34)ccc2O[C@@H]1CN(C)Cc1ccc(Oc2ccccc2)cc1`, the cytotoxicity call was “active”.

On to `C[C@H]1CCCCO[C@H](CN(C)Cc2ccc(C(F)(F)F)cc2)[C@@H](C)CN([C@@H](C)CO)C(=O)c2cc(N(C)C)ccc2O1`, for which the cytotoxicity call was “inactive”.

In the case of `C[C@H](CO)N1C[C@H](C)[C@H](CN(C)Cc2ccc(C(=O)O)cc2)Oc2ccc(NC(=O)Nc3ccc(C(F)(F)F)cc3)cc2C1=O`, the cytotoxicity call was “inactive”.

In the case of `C[C@H](CO)N1C[C@H](C)[C@@H](CN(C)Cc2ccc(C(=O)O)cc2)Oc2c(NS(=O)(=O)c3cn(C)cn3)cccc2C1=O`, the cytotoxicity call was “inactive”.

For `CN(C)C(=O)c1ccc(-c2cccc(-c3nc(C(=O)NCc4ccccc4)cc4c3[C@@H](CCO)N([S@@](=O)C(C)(C)C)C4)c2)cc1`, the cytotoxicity call is “active”.

As for `COc1ccccc1C#Cc1ccc2c(c1)O[C@H](CN(C)Cc1ccncc1)[C@@H](C)CN([C@H](C)CO)S2(=O)=O`, the cytotoxicity call was “inactive”.

Take `C[C@@H]1CN([C@H](C)CO)C(=O)c2cccc(NC(=O)NC3CCCCC3)c2O[C@H]1CN(C)C(=O)Nc1ccc(C(F)(F)F)cc1`: the cytotoxicity call is “inactive”.

`COCCNCc1ccc(-c2cc3nccc(Oc4ccc(NC(=O)C5(C(=O)Nc6ccc(F)cc6)CC5)cc4F)c3s2)nc1`: the cytotoxicity call was “active”.

For the molecule `Cc1ccc(S(=O)(=O)Nc2ccc3c(c2)C(=O)N([C@H](C)CO)C[C@H](C)[C@H](CN(C)S(C)(=O)=O)OCCCC[C@@H](C)O3)cc1`, the cytotoxicity call is “inactive”.

With `C[C@@H]1CN([C@@H](C)CO)C(=O)c2cc(NC(=O)Nc3ccc4c(c3)OCO4)ccc2O[C@@H](C)CCCCO[C@H]1CN(C)Cc1ccc(Cl)c(Cl)c1`, the cytotoxicity call was “inactive”.

On to `CCOc1nc2ccccc2c(=O)n1CCO`, for which the cytotoxicity call is “inactive”.

For the molecule `O=C(Nc1ccc(-c2nc3cc(NC(=O)c4ccccc4[N+](=O)[O-])ccc3o2)cc1)c1ccccc1[N+](=O)[O-]`, the cytotoxicity call was “inactive”.

Regarding `C[C@H]1CN([C@@H](C)CO)C(=O)Cc2cc(NC(=O)Nc3ccc(C(F)(F)F)cc3)ccc2O[C@@H]1CN(C)Cc1ccccc1`, the cytotoxicity call is “inactive”.

On to `C[C@H](CO)N1C[C@H](C)[C@H](CN(C)Cc2ccc(C(F)(F)F)cc2)Oc2ccc(NC(=O)Nc3ccc(F)cc3)cc2CC1=O`, for which the cytotoxicity call is “active”.

For `CN(C)CCOc1c(Br)cc(/C=C/C(=O)NCCCOc2c(Br)cc(CCN(C)C)cc2Br)cc1Br`, the cytotoxicity call was “inactive”.

With `C[C@@H]1CCCCO[C@H](CN(C)C(=O)Nc2ccc3c(c2)OCO3)[C@H](C)CN([C@H](C)CO)C(=O)c2cc(NC(=O)c3ccncc3)ccc2O1`, the cytotoxicity call is “inactive”.

`C[C@H](CO)N1C[C@H](C)[C@@H](CN(C)S(=O)(=O)c2ccc(F)cc2)Oc2c(NC(=O)Nc3ccc(C(F)(F)F)cc3)cccc2C1=O`: the cytotoxicity call was “inactive”.

On to `Cc1noc(C)c1S(=O)(=O)N(C)C[C@H]1Oc2ccc(NC(=O)Cc3cn(C)c4ccccc34)cc2CC(=O)N([C@H](C)CO)C[C@@H]1C`, for which the cytotoxicity call was “inactive”.

As for `C[C@@H]1CN([C@H](C)CO)C(=O)Cc2cc(NC(=O)Nc3ccc(F)cc3)ccc2O[C@H]1CN(C)C(=O)Nc1ccc(C(F)(F)F)cc1`, the cytotoxicity call was “inactive”.
